Here are results for 35 molecules from PubChem BioAssay.

The assay relates to glycogen synthase kinase-3 (GSK3A per assay name; protocol says GSK3B). In words: compounds binding glycogen synthase kinase-3 – biochemical, small-molecule microarray, 635 nm fluorescence, GSK3A, primary screen (AID 1103). Note: the record names both GSK3A and GSK3B. The settings on record: fluorescence 635 nm, higher = more signal.
Turning to `COCCOC(=O)N1C(=O)[C@@]2(c3cc(C#CCCO)ccc31)[C@H](C(=O)N1CCCCCCC1)[C@H]1C(=O)O[C@H](c3ccccc3)[C@H](c3ccccc3)N1[C@@H]2c1ccc(OCCO)cc1`, the composite z-score was determined as 0.704.

Take `C=CC[C@@]12N=C(c3ccc(OCCCO)cc3)O[C@@H]1c1ccccc1N(C)C2=O`: the composite z-score stood at 1.32. Consider `O=C1C2C=CC(C(O)Cc3ccccc3)N(n3cnnc3)C2C(=O)N1Cc1ccccc1` (stereo not given), for which the composite z-score came to 0.0704. Consider `CCN(CC)c1ccc(N2CC=CC34O[C@@H]5C=CCCOC(=O)C5[C@H]3C(=O)N(CCCCCCO)[C@@H]4C2=O)cc1` (stereo not given in full), for which the composite z-score is -0.39. As for `O=C1c2ccccc2[C@](Cc2ccccc2I)(C(=O)NCCN2CCOCC2)[C@H](c2ccc(CO)cc2)N1C1CCCCC1`, the figure is 1.3.

With `[N-]=[N+]=Nc1ccccc1[C@@H]1OC(c2ccc(OCCCO)cc2)=N[C@]1(CCS(=O)(=O)c1ccccc1)C(N)=O`, the composite z-score was determined as 1.23. As to `CN(C)C(=O)[C@@]1(CCS(=O)(=O)c2ccccc2)COC(c2ccc(OCCCO)cc2)=N1`, the composite z-score was determined as 0.476. `CC(C)C[C@@H]1NC(=O)[C@@H]2C[C@H](C(=O)O)[C@H](c3cccc(OCCO)c3)N2C1=O` registered a composite z-score of 0.12. In the case of `CCOC(=O)C[C@H]1[C@H](OC(=O)c2ccc(-c3ccccc3)cc2)[C@@H](NC(=O)Cc2ccc(OC)cc2)c2cc(OCCCO)ccc2N1C(=O)c1ccccc1` it was -0.454; in that of `C=C(CCCC)/C(=C/C[C@H](OC(C)=O)c1ccccc1OCCO)c1cc(C(=O)OC)ccc1OC`, -0.0368; in that of `C=CCC(OC(C)=O)[C@@H]1[C@@H](N(Cc2ccc(-c3ccccc3)cc2)C(=O)c2cccc3ccccc23)c2cc(OCCCO)ccc2N1C(=O)c1ccc(-c2ccccc2)cc1` (stereo not given in full), 0.366. Turning to `Cc1ccc(S[C@]2(C(=O)NCCCN(C)C)CC(=O)N(Cc3cc(C(F)(F)F)cc(C(F)(F)F)c3)[C@@H]2c2ccc(CO)cc2I)cc1`, the composite z-score is -2.21. The molecule `CCC[C@@H]1C[C@@]1(CCC)[C@@H](NC(=O)c1ccccc1)c1cccc(Cl)c1` displayed a composite z-score of 1.09. The molecule `COc1ccccc1CN1C(=O)c2ccccc2[C@@]2(Cc3ccccc3N(CC(C)C)C2=O)[C@@H]1c1ccc(CO)cc1` yielded a composite z-score of -0.882. On to `Cc1ccc(N2C(=O)c3ccccc3[C@@H](C(=O)NC3CC3)[C@@H]2c2ccc(CO)cc2)nc1`, for which the composite z-score was -0.968. `C=C[C@H](CO[Si](CC)(CC)CC)N(Cc1ccc(OC(C)=O)c(OC)c1)S(=O)(=O)c1ccc(Br)cc1` returned a composite z-score of 0.443.

Molecule `O=C1NC(=O)C2C1C=CC(C(O)c1cc(C(F)(F)F)cc(C(F)(F)F)c1)N2Nc1ccccn1` (stereo not given) gave a composite z-score of -0.164. Molecule `C[N+](C)(C)CCCC[C@@H]1NC(=O)[C@H]2C[C@@H](C(=O)NCCCCCCNC(=O)CS)[C@@H](c3cccc(OCCO)c3)N2C1=O` gave a composite z-score of -0.805. As for `CC(C)NC(=O)[C@@H]1c2ccccc2C(=O)N(C2Cc3ccccc3C2)[C@H]1c1ccc(CO)cc1`, the figure is 0.726; as for `C=C(CC1([C@@H](NP(=O)(c2ccccc2)c2ccccc2)[C@H]2C[C@@H]2CCCC)CC1)c1ccccc1`, 0.014; as for `CCOC(=O)C[C@H]1[C@H](OC(=O)c2ccc(C(=O)c3ccccc3)cc2)[C@@H](NC(=O)c2ccc3ccccc3n2)c2cc(OCCCO)ccc2N1C(=O)c1ccccc1`, 1.28. With `O=C1C[C@@](C(=O)NCCN2CCOCC2)(c2ccc([N+](=O)[O-])cc2)[C@@H](c2ccc(CO)cc2)N1CC12CC3CC(CC(C3)C1)C2`, the composite z-score was determined as 1.32. As for `CC(C)=CCN[C@H](CO)c1ccccc1`, the figure is -0.366; as for `COC(=O)[C@@]1(Cc2ccc(OC)cc2)[C@H]2c3cc(C(=O)N(C)C)n(C)c3C[C@H]2CN1C(=O)c1ccccc1`, 0.789. `CN1C(=O)C2C=CC(C(O)c3ccc([N+](=O)[O-])cc3)N(N3CCCCC3)C2C1=O` (stereo not given) displayed a composite z-score of 0.964.

`CC(=O)n1cc(C(O)C2C=CC3C(=O)N(c4ccccc4)C(=O)C3N2Nc2ccc([N+](=O)[O-])cc2)c2ccccc21` (stereo not given): the composite z-score is 1.28.

In the case of `O=C(c1ccccc1)N1Cc2ccccc2C[C@@]2(COC(c3ccc(OCCCO)cc3)=N2)C1=O`, the composite z-score was found to be 1.29.

With `O=C(c1ccccc1)N1C(=O)[C@]2(COC(c3ccc(OCCCO)cc3)=N2)Cc2ccccc21`, the composite z-score turned out to be 1.32. In the case of `CCCC[C@@H]1C[C@H]1[C@@H](NC(=O)c1ccccc1)c1ccc(C(=O)OC)cc1` it was -0.534; in that of `COc1cc2c(cc1O)C(C1CC1)N(Cc1sc3ccccc3c1Cl)CC2` (stereo not given), 0.135. In turn, `O=C1N(Cc2ccccc2)c2ccccc2[C@@H]2OC(c3ccc(OCCCO)cc3)=N[C@]12CCS(=O)(=O)c1ccccc1` registered a composite z-score of 0.251. With `CO[C@H]1O[C@H](CO)[C@@H](OC(=O)Nc2cccc(F)c2)[C@H](OC(=O)Nc2ccccc2)[C@@H]1OC(=O)Nc1ccccc1`, the composite z-score amounted to 1.28.

Regarding `COc1ccc(CCNC(=O)[C@@]2(Sc3ccc(C)cc3)CC(=O)N(C(C)C)[C@@H]2c2ccc(CO)cc2I)cc1`, the composite z-score is -1.02. In the case of `Cc1ccc(S[C@]2(C(=O)NCCCN(C)C)CC(=O)N(Cc3cc(C(F)(F)F)cc(C(F)(F)F)c3)[C@@H]2c2ccc(CO)cc2)cc1` it was -0.655; in that of `CC(C)NC(=O)[C@@]1(c2ccc([N+](=O)[O-])cc2)CC(=O)N(C2CCCCC2)[C@@H]1c1ccc(CO)cc1I`, 0.406.
